{
  "source": "the supplement of paper PMC6555819",
  "data": [
    {"test_system": "RARg homodimer (NR concentration 270 nM)", "experiment": "PBM binding z-score (relative to random genomic background probes); higher = stronger binding; sequences stand for … in GC…GCGATTGACAGCGTAGAATGAAGG", "outline": "(§1)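 Scanned fluorescence from custom Agilent 4×180K protein-binding microarrays was regression-normalized. Binding z-scores use random background probes as reference. Ligand-free nuclear receptor dimers were incubated on the arrays for 1 h and detected with antibodies against each partner (one per run).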", "values": [
      {"sequence": "CCTTACGGGTCACGAAGTTATAGCACGACGAGCG", "PBM binding z-score": 4.74},
      {"sequence": "TCTTGTAGATCAAGTAGGTTAAGAAAGCCTGAGT", "PBM binding z-score": -0.106},
      {"sequence": "CGTCCAAGGTCAAAGGTCCGTGAAGAGATGACGG", "PBM binding z-score": 6.35},
      {"sequence": "CCTTACGGGTCACTGACAGGTTAAAGCATTTGGA", "PBM binding z-score": 5.25},
      {"sequence": "ACTAGCAGGCCAAGGGTCACTCGAGATTAGTCCG", "PBM binding z-score": 4.02},
      {"sequence": "ATATGGAGGTTACATCCGGGTCATTCAGGCTATG", "PBM binding z-score": 2.66},
      {"sequence": "GATACAGGGTCAAGTCCAGAGTACGCGTATTGAT", "PBM binding z-score": 5.41},
      {"sequence": "ATATGTAGGTTATCGGGTCATTCAGTTTGCGCAT", "PBM binding z-score": 2.5},
      {"sequence": "ACTATTAGTTGACTTAGGGGAACCGATACGACGC", "PBM binding z-score": 0.663},
      {"sequence": "TCTTGTAGATCAGCTGGTTAAGAAAGCTGGCCAA", "PBM binding z-score": -0.758},
      {"sequence": "CTCGAAAGGTCGGTTGAGGTGAGTATGCGGATAA", "PBM binding z-score": 2.73},
      {"sequence": "CCTATTAGTTGACCATGAGGGCAACCGAAGCTCG", "PBM binding z-score": 1.16},
      {"sequence": "AGAATGAGGTTACCAATGATCAGGGAAACGCTTG", "PBM binding z-score": 1.63},
      {"sequence": "CTCGAAAGGTCGGCTGAGGTGAGTATACGGATAA", "PBM binding z-score": 3.8},
      {"sequence": "CGTCCAAGGTCAGAGAGGTCAGTGCATGCCGAGT", "PBM binding z-score": 6.95},
      {"sequence": "TCTAGTTGGTCACTGAGGTCACACACGACGGGTA", "PBM binding z-score": 4.83},
      {"sequence": "ATCTCTAGGTAACCAAGTTCACTGAATGCCGAAC", "PBM binding z-score": 1.41},
      {"sequence": "TAGCCTATGTCATTCAGGGGCCAGTATAGAAAGC", "PBM binding z-score": 0.547},
      {"sequence": "ACTAGCAGGCCAAGTTTGGGTCTCTCAAACAAAG", "PBM binding z-score": -0.0296},
      {"sequence": "GTACCAAGGTGAATAGGTCGCTGATGAGTAGGCG", "PBM binding z-score": 1.53},
      {"sequence": "TCTGCTAGGGCAACGATGGTCAGCTAATCTGCTA", "PBM binding z-score": 0.934},
      {"sequence": "CGTCCAAGGTGATAGGAGGTCAGTGAAGACAGAT", "PBM binding z-score": 2.86},
      {"sequence": "GCTAGTTGGTCAGGAAAAGGTCACACACCGGTCG", "PBM binding z-score": 4.46},
      {"sequence": "ATAATGAGGTTATTAAGATCAGGGAATTGCGGTC", "PBM binding z-score": 1.21},
      {"sequence": "AGAACGGGGGCACGCTGAGTTGATAGCAGAGTAG", "PBM binding z-score": 3.2},
      {"sequence": "GCTAGCAGGCCATTTGCGTCACTCAATGACGGGC", "PBM binding z-score": -0.336},
      {"sequence": "TAGCCTAGGTCAGATCGGGCCAGCATACGCTATA", "PBM binding z-score": 3.52},
      {"sequence": "CCGACTGGGGCGAAGGTTACCATACTCAGTACGA", "PBM binding z-score": 0.405},
      {"sequence": "AGTCAAAGTTCATCTAGGTAACGTCAGATATGCT", "PBM binding z-score": 6.22},
      {"sequence": "CGTCCAAGGTCAGCAGTTCAGTGAAAGCGACGTG", "PBM binding z-score": 6.02},
      {"sequence": "AGAGCGAGGGCAATGAGTTGATAGCACGGGTGGC", "PBM binding z-score": 1.31},
      {"sequence": "TCTTGTAGATCAGCAGCTTAAGAAAGCTGGCCAA", "PBM binding z-score": -0.915},
      {"sequence": "AATACAGGGGCACTAGGCCAGAGTAGGTACGAAT", "PBM binding z-score": 0.835},
      {"sequence": "CCTAACGGGTCACTGACAGGTTATAGCATTTGGA", "PBM binding z-score": 4.16},
      {"sequence": "ATATGTAGGTTAGCTGGGGTGATTCAGACTAGGC", "PBM binding z-score": 0.761},
      {"sequence": "TCTTTTAGTTGAAGGGCAACCGACGAGTCCGTTT", "PBM binding z-score": 0.744},
      {"sequence": "TCATATAGGTAAATGCTAGGTGCAAGTCCGATCT", "PBM binding z-score": 0.13},
      {"sequence": "ACTCGGAGGACAAAGGTCAGAGCGACGCCAGTGA", "PBM binding z-score": 5.38},
      {"sequence": "CGGCCAAGGTCAATGCTAGGTCAGTGAAAGCATT", "PBM binding z-score": 6.96}
    ]},
    {"test_system": "RXRa DBDmut IVT, anti-RXR (DBD mutation: RXRa K156A/R161A, NR concentration 90 nM)", "experiment": "PBM binding z-score (relative to random genomic background probes); higher = stronger binding; sequences stand for … in GC…GCGATTGACAGCGTAGAATGAAGG", "outline": "as §1", "values": [
      {"sequence": "CCTTACGGGTCACGAAGTTATAGCACGACGAGCG", "PBM binding z-score": 1.29},
      {"sequence": "TCTTGTAGATCAAGTAGGTTAAGAAAGCCTGAGT", "PBM binding z-score": 0.547},
      {"sequence": "CGTCCAAGGTCAAAGGTCCGTGAAGAGATGACGG", "PBM binding z-score": 3.54},
      {"sequence": "CCTTACGGGTCACTGACAGGTTAAAGCATTTGGA", "PBM binding z-score": 1.51},
      {"sequence": "ACTAGCAGGCCAAGGGTCACTCGAGATTAGTCCG", "PBM binding z-score": 0.801},
      {"sequence": "ATATGGAGGTTACATCCGGGTCATTCAGGCTATG", "PBM binding z-score": 1.17},
      {"sequence": "GATACAGGGTCAAGTCCAGAGTACGCGTATTGAT", "PBM binding z-score": 3.08},
      {"sequence": "ATATGTAGGTTATCGGGTCATTCAGTTTGCGCAT", "PBM binding z-score": 1.87},
      {"sequence": "ACTATTAGTTGACTTAGGGGAACCGATACGACGC", "PBM binding z-score": 1.15},
      {"sequence": "TCTTGTAGATCAGCTGGTTAAGAAAGCTGGCCAA", "PBM binding z-score": 0.269},
      {"sequence": "CTCGAAAGGTCGGTTGAGGTGAGTATGCGGATAA", "PBM binding z-score": 0.85},
      {"sequence": "CCTATTAGTTGACCATGAGGGCAACCGAAGCTCG", "PBM binding z-score": 0.831},
      {"sequence": "AGAATGAGGTTACCAATGATCAGGGAAACGCTTG", "PBM binding z-score": 0.994},
      {"sequence": "CTCGAAAGGTCGGCTGAGGTGAGTATACGGATAA", "PBM binding z-score": 0.843},
      {"sequence": "CGTCCAAGGTCAGAGAGGTCAGTGCATGCCGAGT", "PBM binding z-score": 3.49},
      {"sequence": "TCTAGTTGGTCACTGAGGTCACACACGACGGGTA", "PBM binding z-score": 1.56},
      {"sequence": "ATCTCTAGGTAACCAAGTTCACTGAATGCCGAAC", "PBM binding z-score": 1.74},
      {"sequence": "TAGCCTATGTCATTCAGGGGCCAGTATAGAAAGC", "PBM binding z-score": -0.121},
      {"sequence": "ACTAGCAGGCCAAGTTTGGGTCTCTCAAACAAAG", "PBM binding z-score": -0.0597},
      {"sequence": "GTACCAAGGTGAATAGGTCGCTGATGAGTAGGCG", "PBM binding z-score": -0.316},
      {"sequence": "TCTGCTAGGGCAACGATGGTCAGCTAATCTGCTA", "PBM binding z-score": -0.149},
      {"sequence": "CGTCCAAGGTGATAGGAGGTCAGTGAAGACAGAT", "PBM binding z-score": 0.227},
      {"sequence": "GCTAGTTGGTCAGGAAAAGGTCACACACCGGTCG", "PBM binding z-score": 0.286},
      {"sequence": "ATAATGAGGTTATTAAGATCAGGGAATTGCGGTC", "PBM binding z-score": 2.09},
      {"sequence": "AGAACGGGGGCACGCTGAGTTGATAGCAGAGTAG", "PBM binding z-score": 2.78},
      {"sequence": "GCTAGCAGGCCATTTGCGTCACTCAATGACGGGC", "PBM binding z-score": -0.115},
      {"sequence": "TAGCCTAGGTCAGATCGGGCCAGCATACGCTATA", "PBM binding z-score": -0.834},
      {"sequence": "CCGACTGGGGCGAAGGTTACCATACTCAGTACGA", "PBM binding z-score": -0.021},
      {"sequence": "AGTCAAAGTTCATCTAGGTAACGTCAGATATGCT", "PBM binding z-score": 4.83},
      {"sequence": "CGTCCAAGGTCAGCAGTTCAGTGAAAGCGACGTG", "PBM binding z-score": 2.93},
      {"sequence": "AGAGCGAGGGCAATGAGTTGATAGCACGGGTGGC", "PBM binding z-score": 1.48},
      {"sequence": "TCTTGTAGATCAGCAGCTTAAGAAAGCTGGCCAA", "PBM binding z-score": 0.258},
      {"sequence": "AATACAGGGGCACTAGGCCAGAGTAGGTACGAAT", "PBM binding z-score": 0.764},
      {"sequence": "CCTAACGGGTCACTGACAGGTTATAGCATTTGGA", "PBM binding z-score": 1.48},
      {"sequence": "ATATGTAGGTTAGCTGGGGTGATTCAGACTAGGC", "PBM binding z-score": 0.484},
      {"sequence": "TCTTTTAGTTGAAGGGCAACCGACGAGTCCGTTT", "PBM binding z-score": 1.5},
      {"sequence": "TCATATAGGTAAATGCTAGGTGCAAGTCCGATCT", "PBM binding z-score": 1.51},
      {"sequence": "ACTCGGAGGACAAAGGTCAGAGCGACGCCAGTGA", "PBM binding z-score": 1.24},
      {"sequence": "CGGCCAAGGTCAATGCTAGGTCAGTGAAAGCATT", "PBM binding z-score": 3.65}
    ]}
  ]
}
